We go through 13 compounds from PubChem BioAssay AID1645838 (ICCB-Longwood Screening Facility, Harvard Medical School, 2021).

The assay is described as follows: supercomplex reporter luminescence per Hoechst cell count – Hoechst nuclei count (AID 1645838).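 As to all read-outs here: control cybrid cells.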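 As to z-score: higher means more mitochondrial supercomplex formation.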 The following applies: Cells, luminescence/Hoechst cell count ratio; for z-score: stronger effect = higher value; for cell count: measured here: cell number, Hoechst nuclei count.
[1] abbreviates: library stock concentration (final well concentration not given) 80 uM.
The mark [2] stands for this setting: library stock concentration (final well concentration not given) 400 uM.
[3] abbreviates: library stock concentration (final well concentration not given) 2 mM.
[4] abbreviates: library stock concentration (final well concentration not given) 10 mM.
[5] abbreviates: library stock concentration (final well concentration not given) 46 uM.
The mark [6] stands for this setting: library stock concentration (final well concentration not given) 278 uM.
[7] abbreviates: library stock concentration (final well concentration not given) 1.67 mM.

Out of some 2,000 compounds screened, about 100 (5%) were called active. Rule as the data show it: active = z-score above about 2; inactive = the rest. This excerpt belongs to a sample that is enriched for actives. Positions of bridges follow the written chain, without caps; N, C: chain ends. Non-standard residues stand in square brackets, D forms with d. Residues, ends and D or L forms follow the SMILES beside them. hArg = N=C(N)NCCCC[CH](N)C(=O)O; Mpa = O=C(O)CCS

Consider `O=C(O)CCC/C=C\C[C@@H]1[C@@H](/C=C/[C@@H](O)C2CCCCC2)[C@H](O)C[C@@H]1O`, for which the z-score is -0.293 (inactive) and the cell count came out at 5180.
`O=C1C[C@@H]2[C@@H](/C=C/[C@@H](O)COc3cccc(C(F)(F)F)c3)[C@H](O)C[C@@H]2O1`: the z-score is 0.782 (inactive) and the cell count amounted to 5240.
With `COc1cc(N2CCC(N3CCN(C)CC3)CC2)ccc1Nc1ncc(Cl)c(Nc2ccccc2S(=O)(=O)C(C)C)n1`, the outcome (library stock 10 mM) was “inactive; censored for cell count”. In addition, the z-score is, setting by setting: under setting [1], 0.0842 (inactive); under setting [2], 0.241 (inactive); under setting [3], 1.15 (inactive). Moreover, the cell count under setting [1] stood at 4260, the cell count under setting [2] was 4220 and the cell count under setting [3] came to 3560.
`COc1cc(N2CCOCC2)ccc1Nc1ncc(F)c(Nc2ccccc2NS(C)(=O)=O)n1`: the z-score was -0.351 (inactive) under setting [1], -0.312 (inactive) under setting [2], 0.0927 (inactive) under setting [3] and 3.16 (active) under setting [4]. Also, the cell count by setting is: under setting [1], 5830; under setting [2], 5470; under setting [3], 5120; under setting [4], 1690.
On to `CNC(=O)c1ccccc1Nc1nc(Nc2ccc(N3CCOCC3)cc2OC)ncc1Cl`, for which the outcome was “inactive; censored for cell count” (library stock 2 mM) and “inactive; censored for cell count” (library stock 10 mM). Besides, the z-score is, setting by setting: under setting [1], -0.243 (inactive); under setting [2], -0.00453 (inactive). Moreover, the cell count is, setting by setting: under setting [1], 6320; under setting [2], 5260.
`CCC(O)/C=C/C=O` (stereo unspecified): the z-score is 0.341 (inactive) and the cell count turned out to be 4950.
Consider `O=C1C(=Cc2cn(-c3ccccc3)nc2-c2ccc(OCc3ccc(Cl)cc3)cc2)SC(=S)N1CCS(=O)(=O)O`, for which the z-score is 0.0314 (inactive) under setting [1], 0.372 (inactive) under setting [2], -0.323 (inactive) under setting [3] and -0.219 (inactive) under setting [4]. Besides, the cell count is, setting by setting: under setting [1], 5380; under setting [2], 4640; under setting [3], 5180; under setting [4], 4960.
On to `c1ccc(Nc2nc3c(s2)CCCc2[nH]ncc2-3)nc1`, for which the z-score is -0.0827 (inactive) under setting [5], -0.00166 (inactive) under setting [6], -0.105 (inactive) under setting [7] and 0.335 (inactive) under setting [4]. The cell count amounted to 6250 under setting [5], 5830 under setting [6], 6080 under setting [7] and 5550 under setting [4].
In the case of `CC(C)C1C(=O)NC(CCCN=C(N)N)C(=O)NCC(=O)NC(CC(=O)O)C(=O)NC(Cc2ccccc2)C(=O)N1C` (stereo unspecified), the z-score is 0.68 (inactive) under setting [1], 0.227 (inactive) under setting [2], 0.518 (inactive) under setting [3] and 5.23 (active) under setting [4]. The cell count runs as follows: under setting [1], 5020; under setting [2], 5060; under setting [3], 4260; under setting [4], 1780.
For the compound `NC(=O)C1CSSCCC(=O)NC(CCCCN=C(N)N)C(=O)NCC(=O)NC(CC(=O)O)C(=O)NC(Cc2c[nH]c3ccccc23)C(=O)N2CCCC2C(=O)N1` (stereo unspecified) ([Mpa][hArg]GDWPC-NH2; disulfide 1-7; configuration not given here), the z-score reads like this: under setting [5], -0.201 (inactive); under setting [6], -0.18 (inactive); under setting [7], -0.38 (inactive); under setting [4], -0.0485 (inactive). In addition, the cell count amounted to 5770 under setting [5], 5930 under setting [6], 6620 under setting [7] and 5820 under setting [4].
On to `CCCCC[C@H](O)/C=C/[C@@H]1[C@@H](C/C=C\CCCCOC)[C@@H](O)C[C@H]1O`, for which the z-score was -0.514 (inactive) and the cell count stood at 5540.
In the case of `CCCCC[C@@H](O)[C@H]1C(=O)O[C@H](C)[C@@H](O)/C=C/C=C/C=C/C=C/C=C(\C)[C@@H](O)C[C@H](O)C[C@H](O)C[C@H](O)C[C@H](O)C[C@H](O)C[C@@H]1O`, the z-score was 0.375 (inactive) and the cell count came out at 5780.
Consider `Cc1cc(-c2ccccc2)nc2cc(C(=O)Nc3cccc(O)c3)nn12`, for which the z-score under setting [1] was 0.0171 (inactive), the z-score under setting [2] is 0.0308 (inactive), the z-score under setting [3] was -0.473 (inactive) and the z-score under setting [4] was -0.672 (inactive). For the same compound, the cell count under setting [1] was found to be 5500, the cell count under setting [2] came out at 5070, the cell count under setting [3] came out at 5150 and the cell count under setting [4] is 5110.
